Data from PubChem BioAssay AID1347075 (National Center for Advancing Translational Sciences (NCATS), 2019).
Hit rate of the full screen: of about 400,000 compounds, about 5,500 (1.4%) were called active. A call without a number means that no potency is given here. Roughly 9% stayed inconclusive and do not appear here. Calls follow the shape of the dose curve; as a rule, active = well fitted cell-killing curve with a large enough effect; inconclusive = small, poorly fitted or top-dose-only effect, or effect the other way; inactive = flat fitted curve, though single readings scatter. This excerpt belongs to a sample that is enriched for actives.

assay: qHTS assay for MDR1-selective chemotherapeutics: Primary screen using the parental adenocarcinoma cell KB-3-1; conditions: KB-3-1 viability, CellTiter-Glo ATP luminescence, 72 h; series mostly up to 46.1 µM; also: nearly all actives have a fitted effect of over 60% in size
From the text: A prime difficulty in effectively treating cancer is the development of cellular resistance to multiple structurally unrelated anticancer drugs, a phenomenon known as multidrug resistance (MDR). […] Numerous strategies to overcome P-gp-mediated MDR have been explored, including the design of drugs that evade recognition and efflux, and development of inhibitors to block efflux and restore drug accumulation. […] An alternative approach is to exploit resistance by identifying drugs that target MDR cells over the non-resistant parental cells from which they were selected. […] The development of MDR1-selective agents represents a new strategy for resolving multidrug resistance, as it remains a long-standing clinical challenge for cancer chemotherapy.
Our goal is to identify compounds that selectively kill P-gp-expressing MDR cells. We will identify MDR1-selective compounds by comparing toxicity of compounds in the screening library against parental, drug-naive (KB-3-1) adenocarcinoma cells as well as their drug-selected MDR sub-line (KB-V1). The differential toxicity of compounds against these two cell lines will be used to identify MDR1-selective compounds, whose cytotoxicity is potentiated, rather than diminished, by P-gp expression. This assay will be utilized to conduct a quantitative high-throughput screen (qHTS) in collaboration with the NIH Chemical Genomics Center to identify selective agents, and probe hits arising from the screen will be validated using secondary assays and characterized through a well-established follow-up research program. This screen was run against the entire NCGC library collection of about 400,000 compounds.
NIH Molecular Libraries Probe Production Network [MLPCN]
NIH Chemical Genomics Center [NCGC]
PI: Michael Gottesman PhD, National Cancer Institute, NIH
Briefly, 5 microL of media containing either KB-3-1 cells (columns 1-2, 4-48) are dispensed into Greiner white, treated solid-bottom 1536-well assay plates (media-only control is added to column 3). Compounds are then transferred via Kalypsys pin tool equipped with 1536-pin array (10 nL slotted pins, V&P Scientific, San Diego, CA). Following addition of compound, the plates are incubated at 37 degrees C for 72 hours. CellTiter-Glo (2.5 µL/well) is then added, and the plates are read in a ViewLux reader (Perkin-Elmer, clear luminescence filter, 1 second exposure, 1x binning) following a 10 minute incubation. All cells are dispensed in DMEM phenol-red free media containing 10% FBS.
Library plates were screened starting from the lowest and proceeding to the highest concentration. Vehicle-only plates, with DMSO being pin-transferred to columns 5-48, will be inserted uniformly at the beginning and the end of each library in order to monitor and record any shifts in the background, which can be affected by reagent dispensers or loss in enzyme activity over time. Screening data will be corrected, normalized, and concentration-effect relationships will be derived by using publicly-available NCGC, NCATS curve fitting algorithms (http://ncgc.nih.gov/pub/openhts).
Potency is read from the fitted curve at half-maximal effect.

SMILES	Potency
Cc1cccc(-n2c(=O)c3c(c4cc(C)ccc4n3C)n(CC(=O)Nc3ccccc3Cl)c2=O)c1	inactive
Cc1cccn2c(=O)c3cc(C(=O)NC(C)c4ccccc4)c(=N)n(CCCO)c3nc12 (stereo not drawn)	inactive
C=CCn1c(CC(=O)Nc2cccc(OC)c2)nnc1SCC(=O)NC1CCCCC1	inactive
CCOC(=O)c1c(C)[nH]c(C)c1C(=O)COC(=O)/C=C/c1cccc([N+](=O)[O-])c1	inactive
COc1ccc(Cl)cc1NC(=O)CN(C)C(=O)c1cc(-c2cccs2)nn1-c1ccccc1	20.6 µM (active)
Cc1ccc(C)c(S(=O)(=O)c2nnn3c2nc(N2CCOCC2)c2sccc23)c1	inactive
Cc1c(Cl)cccc1-c1ccc(CNCCCSc2nnnn2C)o1	inactive
CCC1CCCCN1Cc1c(O)ccc2c(=O)c(Oc3ccccc3Cl)c(C(F)(F)F)oc12 (stereo not drawn)	inactive
CCCOc1ccc(-c2cccc(NS(=O)(=O)c3ccccc3)c2)nn1	inactive
COC(=O)C1=C(Nc2ccc(C)cc2)C=C(C)C(C(=O)OC)C1c1ccc(F)cc1 (stereo not drawn)	11.2 µM (active)
CCc1ccc(NC(=O)c2cnc3c(-c4ccccc4)c(C)nn3c2C)cc1	inactive
CC1CCN(c2nc3ccc(C(=O)N4CCN(c5ccccc5)CC4)cc3s2)CC1	inactive
CC(C)c1ccc2oc(-c3cc(NC(=O)c4cccs4)ccc3Cl)nc2c1	inactive
CSc1cccc(NC(=O)CSc2ccccc2)c1	inactive
O=C1CCCN1C(=O)COc1ccc([N+](=O)[O-])cc1	inactive
O=C(CSc1oc(-c2ccccc2)nc1S(=O)(=O)c1ccc(Br)cc1)NC1CCCCC1	inactive
COc1ccc(-c2nc3c(s2)CCc2onc(-c4ccc(Br)cc4)c2-3)cc1	inactive
CCOC(=O)C1CCCN(C(=O)c2ccc(-n3ccc4ccccc43)s2)C1 (stereo not drawn)	inactive
Fc1ccc2[nH]c3c(N4CCSCC4)ncnc3c2c1	5.17 µM (active)
COC(=O)c1c(C)oc(C)c1S(=O)(=O)Nc1ccc(C(C)C)cc1	3.26 µM (active)
CNC(=O)C(NC(=O)c1ccccc1)=C(C)C	inactive
Cc1ccc(NC(=O)c2cc(S(=O)(=O)NCCC3=CCCCC3)ccc2F)cc1C	16.4 µM (active)
CCn1c(=O)c2cc(C(=O)NCCc3ccc(Cl)cc3)sc2c2ccccc21	inactive
CC(C)c1ccc(NC(=O)c2cc(S(=O)(=O)N3CCc4ccccc4C3)ccc2F)cc1	inactive
NS(=O)(=O)c1ccc2nc(NC(=O)COc3ccccc3)sc2c1	inactive

SMILES	Potency
Cc1ccc2c(c1)c1c(c(=O)n(-c3ccccc3)c(=O)n1CC(=O)c1ccc(Cl)cc1)n2C	inactive
O=C(Cn1nc(CNc2ccc(Cl)cc2)[n+]2c1CCCCC2)c1ccc(Cl)cc1	16.4 µM (active)
COc1ccc(CNC(=O)c2cc3cccc(OC)c3oc2=O)cc1	inactive
CCC(=O)Nc1c(C(=O)N2CCN(c3ccc(F)cc3)CC2)oc2ccccc12	inactive
COc1ccc(NC(=O)c2ccc3nc(C(C)C)oc3c2)cc1OC	inactive
COc1ccccc1C(c1nnnn1C(C)(C)C)N1CCN(Cc2ccccc2)CC1 (stereo not drawn)	inactive
Cc1ccc(C=O)cc1Cl	inactive
COc1cc(-c2noc(C3CCCN(S(=O)(=O)c4cccc(Cl)c4)C3)n2)cc(OC)c1OC (stereo not drawn)	inactive
Cc1c(/C=N\NC(=O)c2cc3ccccc3o2)c2ccccc2n1C	8.2 µM (active)
COc1ccccc1CCNC(=O)C(=O)NCCC1CCCCN1S(=O)(=O)c1cccs1 (stereo not drawn)	inactive
Cc1cc(C)c(NC(=O)Cn2c(SCC(=O)NCc3ccccc3)nc3ccccc32)c(C)c1	inactive
CN(C)c1ccc(/C=C/C(=O)c2ccc(O)cc2)cc1[N+](=O)[O-]	20.6 µM (active)
Cc1noc(C)c1COC(=O)COc1ccc(-c2ccccc2)cc1	inactive
O=C(Nc1cc(Br)ccc1F)c1nc[nH]c1C(=O)NCc1ccccc1	inactive
CC(=NNC(=O)c1ccc2nc[nH]c2c1)c1ccc(Br)cc1	inactive
CCOc1ccc(-c2n[nH]c3c2C(c2ccccc2OC)N(c2ccc(Br)cc2)C3=O)cc1 (stereo not drawn)	inactive
O=C(C[n+]1ccncc1)c1ccc2c(c1)CCCC2	inactive
CCOc1ccccc1CNC(=O)c1cnc2c(-c3ccc(OCC)c(OCC)c3)c(C)nn2c1C	inactive
COc1ccccc1N1CCN(c2ccc(=O)n(CC(=O)NCc3ccc(OC(C)C)cc3)n2)CC1	inactive
CC(=O)Cn1cnc2c(cnn2-c2ccccc2)c1=O	inactive
COc1ccc(-c2cc(C(=O)Nc3sc4c(c3C(N)=O)CCCC4)no2)cc1	inactive
COC(=O)Nc1nc2ccc(Sc3ccccc3)cc2[nH]1	1.46 µM (active)
Oc1ccccc1-c1nc(/C=C/c2ccc(F)cc2)no1	inactive
O=C(CN1CCCCCC1)Nc1ccc(S(=O)(=O)N2CCCCC2)cc1	inactive
CCOC(=O)C(=Cc1ccccc1)C(=O)c1ccccc1	20.6 µM (active)

SMILES	Potency
CC1=NNC(=O)C1CCC(=O)N/N=C\c1ccc(Cl)c(Cl)c1 (stereo not drawn)	inactive
COc1cccc(C(=O)NCCS(=O)(=O)NCC2CCCO2)c1 (stereo not drawn)	inactive
CCn1c(C)c(C)c2cc(C(=O)N3CCN(c4cccc(C)c4C)CC3)ccc21	inactive
Cc1ccc(Cc2cnc(NC(=O)/C(C#N)=C/c3ccc(-c4cccc([N+](=O)[O-])c4)o3)s2)cc1	14.6 µM (active)
COc1cccc(OC)c1C(=O)N1CCN(Cc2ccccc2F)CC1	inactive
COc1ccc(CCNS(=O)(=O)c2ccc(C(=O)NCc3ccco3)cc2)cc1OC	inactive
COCCn1c(SCC(=O)c2cc(C)ccc2C)nc2cc(C(=O)NC3CCCC3)ccc2c1=O	inactive
O=S(=O)(c1ccc(Br)cc1)c1nnn2c1nc(N1CCOCC1)c1sccc12	inactive
COc1ccc(NC(=O)CCCN2C(=O)CCn3nc(-c4cn(C)c5ccccc45)cc32)cc1OC	inactive
Cc1nnc(NC(=O)CSc2nccn2-c2cccc(C)c2C)s1	3.66 µM (active)
Cc1cccc(N2CCN(C(=O)c3ccc(Nc4nc5ccccc5n5nnnc45)cc3)CC2)c1C	inactive
COc1ccc(C(O)c2nc(-c3ccc4c(c3)OCO4)cs2)cc1 (stereo not drawn)	inactive
COC(=O)c1scc(-c2ccc(C)cc2)c1S(=O)(=O)Nc1cc(Cl)c(OC)cc1OC	inactive
CC(=O)Nc1cccc(-c2ccnc3c2CC(C)(C(=O)NCc2ccccc2)O3)c1 (stereo not drawn)	2.91 µM (active)
COc1cc2c(=O)c(S(=O)(=O)c3ccc(C(C)C)cc3)cn(Cc3ccccc3C)c2cc1OC	inactive
CC1(C(=O)NCc2ccco2)Cc2c(-c3ccc4c(c3)OCO4)ccnc2O1 (stereo not drawn)	2.59 µM (active)
COc1ccc2nc(N3CCN(C(=O)c4ccc([N+](=O)[O-])o4)CC3)sc2c1	16.4 µM (active)
COc1ccc2cc(CNc3ccc(OC)c(OC)c3)c(=O)n(CC(=O)Nc3ccccc3F)c2c1	inactive
CC(=O)c1c(C)oc2ccc(NS(=O)(=O)c3ccccc3)cc12	inactive
COc1ccc(NC(=O)CSc2nccn2Cc2ccc3c(c2)OCO3)cc1	inactive
CN(C)c1ccc(/C=C2\C=Cc3ccccc32)cc1Br	inactive
O=C(OC12CC3CC(CC(C3)C1)C2)c1ccc(NCc2cc(O)ccc2O)cc1	7.31 µM (active)
CC1(C(=O)Nc2cccnc2)Cc2c(-c3ccccc3)ccnc2O1 (stereo not drawn)	inactive
CC(=O)c1c(C)oc2ccc(NS(=O)(=O)c3ccc(C(=O)O)cc3)cc12	inactive
COc1cc(NC(=O)c2cc(C3CC3)nc3c2c(C)nn3-c2ccccc2)cc(OC)c1	inactive

SMILES	Potency
COc1ccccc1/C=C/C=N/n1c(-c2ccc(Cl)cc2Cl)n[nH]c1=S	inactive
O=C1CCc2cc(S(=O)(=O)Nc3cccc(Oc4ccccc4)c3)ccc2N1	inactive
CC(=O)Nc1cccc(-c2cc(NC(C)=O)c3ncc(-c4ccccc4)n3c2)c1	inactive
COc1cc(Cl)c(C)cc1Nc1nnc(-n2nc(C)cc2C)c2ccccc12	inactive
COc1ccc(OC)c(-c2noc(N3CCN(c4cc(Cl)ccc4C)CC3)n2)c1	inactive
O=C(NC1CCCCC1)c1ccc(Cn2c(SCc3ccccc3)nc3cccnc32)cc1	inactive
CC(=O)Nc1cnc(-c2ccc(O)cc2C)cn1	inactive
Cc1cccc(-n2ccnc2SCC(=O)Nc2cc(C(F)(F)F)ccc2Cl)c1	inactive
COc1ccccc1C1=CC(=O)CCC1	inactive
COc1ccc(CNC(=O)CSc2nc3ccccc3nc2Cc2ccccc2)cc1	inactive
CCN(CC)c1ccc(NC(=O)c2ccc(Cl)nc2)cc1	5.17 µM (active)
C=C1C=C(C(F)F)n2ncc(C(=O)NCCc3ccccc3OC)c2N1	inactive
O=C1/C(=C\c2ccc([N+](=O)[O-])cc2)CS(=O)(=O)C/C1=C/c1ccc([N+](=O)[O-])cc1	1.46 µM (active)
COc1ccc(CNC(=O)c2ccc3c(O)c(S(=O)(=O)c4ccccc4)c(=O)[nH]c3c2)cc1	inactive
N#CC(C#N)=CN=c1ccn(Cc2ccc(Cl)cc2Cl)cc1	16.4 µM (active)
CCOc1ccc(-n2c(SCC(=O)Nc3cc(C(=O)O)ccc3Cl)nc3ccccc3c2=O)cc1	inactive
CCOC(=O)c1cccc(NS(=O)(=O)c2cc(-c3cnc(C)o3)ccc2OC)c1	inactive
CCOc1cc(C2C(C(=O)OC)=C(C)NC3=C2C(=O)c2ccccc23)ccc1O (stereo not drawn)	inactive
[O-][n+]1ccc(OCc2ccccc2)cc1	inactive
COc1ccc(-c2nc3c4ccccc4n(CC(=O)Nc4ccc(C(C)=O)cc4)c(=O)n3n2)cc1	inactive
COc1cc2nc(C#Cc3nc4cc(OC)c(OC)cc4[nH]3)[nH]c2cc1OC	inactive
Nc1nc(N)c(N=O)c(N)n1	inactive
CCOC(=O)C1CCN(C(c2ccc(F)cc2)c2sc3nc(-c4ccco4)nn3c2O)CC1 (stereo not drawn)	inactive
